tim10-1 inh: inhibits growth of tim10-1 mutant yeast; S. cerevisiae tim10-1 ts strain growth, BacTiter-Glo, 24 h; inhibition, % at 20 µM; 2.2% of 330,000 active; AID 463190;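 active = inhibition of at least 40%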;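 note: mutant grown at 25 °C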
NALP1 yeast inh: NALP1 inhibition; inhibition, % at 10 µM; 0.61% of 280,000 active; S. cerevisiae NALP1/ASC/caspase-1 growth, X-gal OD620, 72 h; AID 2071; in the data active = inhibition mostly above about 24%, no sharp cut-off; inactive = mostly below about 32%
tim23-1 inh: inhibits growth of tim23-1 mutant yeast; 1.3% of 330,000 active; inhibition, % at 20 µM; AID 463212; S. cerevisiae tim23-1 growth, BacTiter-Glo luminescence, 24 h;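 active = growth inhibition of the mutant yeast at or above 50%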;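 note: temperature-sensitive mutant grown at 25 °C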
TIM10 inh: inhibits growth of TIM10 yeast strain; S. cerevisiae TIM10 strain growth, BacTiter-Glo luminescence, 24 h; inhibition, % at 10 µM; 1.4% of 330,000 active; AID 463195;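 active = inhibition of 40% or more at the single tested concentration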;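 note: wild-type TIM10 isogenic control strain grown at permissive 25 °C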
NALP3 yeast inh: blocks the NALP3 inflammasome reconstituted in yeast; Yeast reconstituted NLRP3/ASC/caspase-1, beta-gal luminescence, 24 h; inhibition, % at 10 µM; 0.39% of 330,000 active;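 active = inhibition of 50% or more; inactive = inhibition below 50%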
PfHsp90 set2: inhibits growth of yeast expressing Plasmodium falciparum Hsp90 | S. cerevisiae expressing PfHsp90, BacTiter-Glo ATP, 48 h; yeast lacking PDR1 and PDR3 efflux regulators | inhibition, % at 9.4 µM | 0.32% of 310,000 active | AID 504621;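 active = every replicate shows inhibition above about 80%, whatever the replicate mean, limit read from the data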
tim10-1 confirm: confirmation of tim10-1 mutant yeast growth inhibitors; shares compounds with tim10-1 inh; S. cerevisiae tim10-1 ts strain growth, BacTiter-Glo, 24 h; inhibition, % at 20 µM; 56% of 7,400 active;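 active = inhibition of yeast growth at or above a set limit in either of two repeat tests at 20 µM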;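 note: tim10-1 mutant grown at permissive 25 °C to find synthetic lethal compounds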
TIM10 conf: TIM10 yeast growth inhibition, confirmed; AID 463215; shares compounds with TIM10 inh; S. cerevisiae tim10 strain growth, BacTiter-Glo luminescence, 24 h; 63% of 4,600 active; inhibition, % at 10 µM;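 active = inhibition of yeast growth at or above a set limit in either of two replicates at 10 µM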; note: this counterscreen used the strain with wild-type TIM10
Each line names hits and unclear results; the compound was inactive in the other large screens (follow-up assays come after a bar, where shown). Compounds with a hit are over-represented: about 4.1% of the library has one in this group of screens.

Cc1ccc(C(=O)ON=C2CCN(c3ccc([N+](=O)[O-])cc3)CC2)cc1	tim10-1 inh 53, TIM10 inh 61 | tim10-1 confirm 49 | TIM10 conf 63
CC(C)(C)c1ccc(COn2c(=O)c(-c3ccco3)[n+]([O-])c3ccccc32)cc1	tim10-1 inh 50 | tim10-1 confirm inactive
N=c1c2c(-c3ccccc3)c(-c3ccccc3)n(Cc3ccccc3)c2ncn1CCO	tim10-1 inh 46.8, TIM10 inh 47.8 | tim10-1 confirm 36.3 | TIM10 conf inactive
Cc1cc([N+](=O)[O-])ccc1-c1ccc(C2Nc3ccccc3C(=O)N2O)o1 (centres undefined)	tim10-1 inh 53, TIM10 inh 41, PfHsp90 set2 inconclusive | tim10-1 confirm 36 | TIM10 conf inactive
CC1CCN(C(=O)CN2C(=O)C(=O)N(C(C)C)C2=O)c2ccccc2S1 (centres undefined)	none (no result: NALP1 yeast inh)
Cc1ccc2sc(N3CCN(C(=O)c4ccc([N+](=O)[O-])o4)CC3)nc2c1C	none (no result: NALP1 yeast inh, PfHsp90 set2)
Cc1ccc(OS(=O)(=O)c2ccc(N3C(=O)CCC3=O)cc2)cc1	none
CC1CCc2nc(NC(=O)C3CC3)sc2C1 (centres undefined)	none
Cc1ccc(S(=O)(=O)c2ncccc2N)cc1	none
Cc1ccc(O)c(C(=O)/C=C/c2ccc3c(c2)OCCO3)c1	tim10-1 inh 55, TIM10 inh 59 | tim10-1 confirm 54 | TIM10 conf 50
Cc1ccc(-n2c(-c3cccc(C)c3)n[nH]c2=S)cc1	tim10-1 inh 43, TIM10 inh 46 | tim10-1 confirm inactive | TIM10 conf inactive
c1nc(Nc2ccc(N3CCOCC3)cc2)c2ccsc2n1	none
Nn1c(Nc2ccccc2)nc2sc3c(c2c1=O)CCCC3	tim10-1 inh 45, TIM10 inh 51 | tim10-1 confirm inactive | TIM10 conf inactive
CCc1cc(C(=O)NCC(c2ccc(OC)cc2)N2CCOCC2)sc1C (centres undefined)	none (no result: NALP1 yeast inh)
COc1ccccc1NS(=O)(=O)c1ccc(C)c(C(=O)NCc2cccnc2)c1	none (no result: NALP1 yeast inh)
Cc1cc(N2CCC(C(=O)Nc3ccc(F)cc3)CC2)nc(-c2ccccc2)n1	tim10-1 inh 49.3, TIM10 inh 43.1 | tim10-1 confirm inactive | TIM10 conf inactive
NCCCCCc1nnc(SCC(=O)c2ccc(Cl)cc2)o1	none
Cc1cccc(N2CCN(C(=O)C3CCN(S(=O)(=O)c4cccc5nsnc45)CC3)CC2C)c1 (centres undefined)	tim10-1 inh 40 | tim10-1 confirm inactive
O=C1CCC(C(=O)N2CCN(c3cnccn3)CC2)CN1CCc1ccc(Cl)cc1 (centres undefined)	none
CCCc1[nH]nc2c1C(c1ccsc1)C(C#N)=C(N)O2 (centres undefined)	tim10-1 inh 47, TIM10 inh 46 | tim10-1 confirm inactive | TIM10 conf inactive
COC(=O)[C@]1(C)N[C@H](CN(C)C(=O)c2ccc(C)cc2)[C@@H]2C(=O)N(Cc3ccccc3)C(=O)[C@@H]21	none (no result: NALP1 yeast inh)
Nc1c(C(=O)c2ccc(Br)s2)oc2ccccc12	tim10-1 inh 47, TIM10 inh 43 | tim10-1 confirm 35 | TIM10 conf 42
O=S(=O)(NCc1nnc2ccccn12)c1ccc(F)cc1	none (no result: NALP1 yeast inh, PfHsp90 set2)
CCCOc1ccc(C(F)(F)F)cc1NC(=O)CCc1c(C)noc1C	none (no result: NALP1 yeast inh)
Oc1ccccc1/C=N/Nc1cccc2cccnc12	tim10-1 inh 41, TIM10 inh 50 (no result: PfHsp90 set2) | tim10-1 confirm 37 | TIM10 conf 35
COc1ccc(/C(N)=N/OC(=O)c2ccc3c(c2)OCO3)cc1	tim10-1 inh 64, TIM10 inh 66 | tim10-1 confirm 50 | TIM10 conf inactive
Cc1ccc(Nc2nc3ccccc3c(=O)s2)cc1C	none
CN(C)S(=O)(=O)Oc1cccc(C(=O)Nc2ccc(Cl)c(Cl)c2)c1	tim10-1 inh 57, TIM10 inh 49 | tim10-1 confirm 44 | TIM10 conf 65
Cc1nc(SCC(=O)N2CCCCCC2)c2c(=O)n(C)c(=O)n(CC(C)C)c2n1	none (no result: tim10-1 inh, NALP1 yeast inh, tim23-1 inh, TIM10 inh, NALP3 yeast inh)
O=C(CC12CC3CC(CC(C3)C1)C2)NCC(=O)OCc1cc(=O)oc2ccc3ccccc3c12	tim10-1 inh 41, TIM10 inh 44 | tim10-1 confirm inactive | TIM10 conf inactive
NNc1nc2sc3c(c2c(=O)n1-c1ccccc1)CCCC3	tim10-1 inh 49, TIM10 inh 57 | tim10-1 confirm 39 | TIM10 conf 67
O=C(NC12CC3CC(CC(C3)C1)C2)c1ccc(-c2cccc(Cl)c2)o1	tim10-1 inh 47, TIM10 inh 47 | tim10-1 confirm 36 | TIM10 conf inactive
O=C(Nc1nnc(C2CC2)o1)c1ccc(S(=O)(=O)N2CCc3ccccc3C2)cc1	none
CC(C)OCCCNC(=O)Nc1cccc2ccccc12	none
Cc1ccc2cccc(NC(=S)NC(=O)c3ccccc3)c2n1	tim10-1 inh 43.1, TIM10 inh 42.3 (no result: PfHsp90 set2) | tim10-1 confirm 30.8 | TIM10 conf 42.8
COc1ccc(C(=O)Nc2ccc(S(=O)(=O)N3CCCCC3)cc2)cc1OC	tim10-1 inh 49, TIM10 inh 60 | tim10-1 confirm 33 | TIM10 conf inactive
CC(=O)Nc1cccc(NC(=O)Cc2ccc3ccccc3c2)c1	none
O=C(CC1(O)C(=O)Nc2ccccc21)c1cccc(-n2cccc2)c1 (centres undefined)	none
c1csc(C2Nc3cccc4cccc(c34)N2)c1	tim10-1 inh 53, TIM10 inh 48 | tim10-1 confirm 52 | TIM10 conf inactive
Cc1cccc(C(=O)NC(=S)Nc2ccc(Cc3ccncc3)cc2)c1	tim10-1 inh 48, TIM10 inh 46 | tim10-1 confirm 31 | TIM10 conf 34
Oc1cc(NCc2cccnc2)ccc1-c1nc2ccccc2o1	tim10-1 inh 47, TIM10 inh 55 (no result: NALP1 yeast inh, PfHsp90 set2) | tim10-1 confirm inactive | TIM10 conf 39
COc1cc2c(cc1NS(=O)(=O)N1CCCC1)oc1ccccc12	tim10-1 inh 43, TIM10 inh 47 | tim10-1 confirm inactive | TIM10 conf 43
CCOC(=O)[C@@H]1[C@H]2COc3ccc(Br)cc3[C@@H]2N2C(=O)N(c3ccccc3)C(=O)[C@@]12C	none
O=C(Cn1c(O)c(/C=C2\C=Nc3ccc(Br)cc32)sc1=O)N1CCCC1	tim10-1 inh 52 | tim10-1 confirm inactive
COc1ccc(C(=O)Nc2ccccc2C(=O)N/N=C/c2cccc3ccccc23)cc1	tim10-1 inh 60, TIM10 inh 56 (no result: PfHsp90 set2) | tim10-1 confirm 57 | TIM10 conf 37

Screening results: PubChem BioAssay, several laboratories
